According to PubChem BioAssay (NCI):
This is part of a sample that, as a whole, favours compounds with a hit. Of some 83,000 tested, about 20% had one in any assay.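 In brief: 96-well plates, 48 h treatment, single concentration, percent growth endpoint.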 Unmarked numbers belong to inactive results. The source made the active and inactive calls. How the source made its calls: active means growth percent below 10; inactive means the rest.

Legend:
Test in all cases: NCI-60 one-dose screen, 48 h (100 = growth as untreated, 0 = no growth, -100 = all killed)
Conditions in all cases: 10 µM unless noted
NCI-H23 lung = system: NCI-H23 lung
NCI-H226 lung = system: NCI-H226 lung
NCI-H322M lung = system: NCI-H322M lung
HOP-62 NSCLC = system: HOP-62 NSCLC
NCI-H460 lung = system: NCI-H460 lung
HOP-92 NSCLC = system: HOP-92 NSCLC
NCI-H522 lung = system: NCI-H522 lung
A549/ATCC NSCLC = system: A549/ATCC NSCLC
786-0 renal = system: 786-0 renal
COLO 205 colon = system: COLO 205 colon
DU-145 prostate = system: DU-145 prostate
K-562 leukemia = system: K-562 leukemia
MALME-3M melanoma = system: MALME-3M melanoma
MDA-MB-231 breast = system: MDA-MB-231 breast
RXF 393 renal = system: RXF 393 renal
SF-268 CNS = system: SF-268 CNS
SF-295 CNS = system: SF-295 CNS
SF-539 CNS = system: SF-539 CNS
UACC-257 melanoma = system: UACC-257 melanoma
M14 melanoma = system: M14 melanoma

| SMILES | growth (NCI-H23 lung) | growth (NCI-H226 lung) | growth (NCI-H322M lung) | growth (HOP-62 NSCLC) | growth (NCI-H460 lung) | growth (HOP-92 NSCLC) | growth (NCI-H522 lung) | growth (A549/ATCC NSCLC) | growth (786-0 renal) | growth (COLO 205 colon) | growth (DU-145 prostate) | growth (K-562 leukemia) | growth (MALME-3M melanoma) | growth (MDA-MB-231 breast) | growth (RXF 393 renal) | growth (SF-268 CNS) | growth (SF-295 CNS) | growth (SF-539 CNS) | growth (UACC-257 melanoma) | growth (M14 melanoma) |
| --- | --- | --- | --- | --- | --- | --- | --- | --- | --- | --- | --- | --- | --- | --- | --- | --- | --- | --- | --- | --- |
| CCC1=CCC[C@@]2(C)CCC[C@@]3(C)CCCC(C)(C)[C@]1([O-])[O+]32 | 99.7% | 102% | 116% | 104% | 109% | 87.8% | 93.9% | 103% | 97.9% | 112% | 105% | 101% | 107% | 121% | 111% | 107% | 99.7% | 103% | 105% | 101% |
| CN1CCN(CCCOc2ccc3nc(Nc4ccc(Cl)c(C(F)(F)F)c4)ccc3c2)CC1 | 67.3% | 88.9% | 53.6% | 57.8% | 44.4% | 43% | 90.2% | 55.3% | 68.6% | -40.7% (active) | 54.1% | -28.2% (active) | 55.9% | -12.9% (active) | 58.8% | 59.7% | 56% | 47% | – | -11.6% (active) |
| S=C1CC(=S)NC(=S)N1 | 103% | 103% | 124% | 104% | 102% | 102% | 101% | 111% | 106% | 100% | 108% | 119% | 121% | 106% | 107% | 102% | 116% | – | 105% | 103% |
| COc1ccc(Nc2nn3c(-c4ccccc4)cc(-c4ccccc4)nc3c2C(N)=O)c(OC)c1 | 33.5% | 46.4% | 61.4% | 47.3% | 20.3% | 70.9% | 34.8% | 24% | 67.6% | 53.2% | 38.2% | 58.1% | 44.7% | 29.3% | 84.7% | 53.4% | 37.5% | 13.4% | 62.4% | 51.3% |
| COc1ccc(OC)c(C2OC(c3ccc4ccccc4c3O)=NN2C(C)=O)c1 (stereo not given) | 80% | 87.1% | 77.5% | 65.4% | 43% | 54.4% | 35.6% | 56.5% | 81.9% | 77.1% | 77.8% | 31.3% | 43.8% | 91.1% | 53.1% | 80.3% | – | 65.5% | 57.6% | 54.6% |
| O=C(/C=C/c1cc(-c2ccc3c(c2)OCO3)n[nH]1)c1ccc2c(c1)OCO2 | 94.6% | 89.4% | 86.6% | 96.9% | 97.5% | 77.7% | 72% | 90.7% | 99.2% | 97.7% | 104% | 82.6% | 106% | 92.4% | 94.4% | 93.3% | 97% | – | 96.1% | 99.6% |
| C=C[C@@H]1C[C@@H]2Cc3cc(Cl)ccc3N1O2 | 101% | 88.9% | 130% | 94.8% | 97.5% | 67% | 92.7% | 100% | 102% | 94.3% | 111% | 95.4% | 88% | 99.3% | 104% | 106% | 100% | 105% | 99.2% | 97.9% |
| O=[N+]([O-])c1ccc(Sc2ncccn2)c([N+](=O)[O-])c1 | 53.5% | 96.3% | 97.7% | 94.6% | 95.4% | 18% | -50.1% (active) | 67.9% | 61.3% | 21% | 11.1% | 12.7% | 75.8% | 68.6% | -38.6% (active) | 52.8% | 111% | 96.7% | 29.4% | 62.5% |
| CCCCCCCCCCCCCCCCNC(=O)OC(C)C | 54.1% | 69.1% | -20.9% (active) | 40.5% | 2.2% (active) | 53% | -54.3% (active) | 10.3% | 83.9% | -29.6% (active) | -23.3% (active) | 8% (active) | 81.2% | 23.8% | 80.1% | 64.9% | 20.8% | – | 95.8% | 35.7% |
| COc1cc(C2CC(c3ccc4c(c3)OCO4)=NN2C(C)=O)cc(OC)c1OC (stereo not given) | 44.3% | 52.4% | -12.9% (active) | 35.5% | 10.7% | 74.6% | -29.8% (active) | 36% | 42.1% | -12.8% (active) | 13.7% | 18.2% | 23.3% | 61.3% | 7.22% (active) | 52.7% | -7.31% (active) | – | 66.5% | 29.3% |
| COc1ccc(S(=O)(=O)n2cc(C(=O)C(=O)Nc3ccncc3)c3ccccc32)cc1F | 65.2% | 82.9% | 88.6% | 61.4% | 69.5% | 62.1% | 65.3% | 71% | 84.7% | 94% | 86.4% | 58.8% | 76.4% | 57.1% | 90.9% | 81.7% | 43.2% | 69.1% | 105% | 93.2% |
| COc1cc(C2CC(c3ccc4c(c3)OCO4)=NN2C=O)cc(OC)c1OC (stereo not given) | 59.9% | 58.3% | 14.1% | 36.7% | 15.3% | 74.6% | -3.85% (active) | 46.2% | 37.4% | 12.6% | 31.7% | 17.6% | -3.87% (active) | 68% | 45.7% | 44.8% | -1.84% (active) | – | 65.3% | 26.7% |
| COc1ccc(C2=CC(c3cc(OC)c(OC)c(OC)c3)NC(=O)N2)cc1OC (stereo not given) | 27.3% | 64.3% | -9.67% (active) | 32.6% | 1.25% (active) | 6.24% (active) | -8.71% (active) | 19% | 27.9% | -24.1% (active) | -17.1% (active) | 10.6% | 11.2% | 21.8% | 0.616% (active) | 32.2% | 6.53% (active) | – | 57.2% | 17.2% |
| O=C1c2c(c3c4ccccc4n(CCCCCCBr)c3c3[nH]c4ccccc4c23)C(=O)N1O | -0.173% (active) | 70.5% | 14.8% | 8.33% (active) | 5.88% (active) | -13.6% (active) | -7.94% (active) | 6.36% (active) | 17.3% | 62.4% | 22.6% | 8.97% (active) | -20% (active) | -13.8% (active) | 29.1% | 24.7% | 4.87% (active) | -6% (active) | – | 15.5% |
| OB(O)c1cccc(-c2nc3ccc4[nH]ncc4c3c3c2CCCC3)c1F | 59% | 37.9% | 48.1% | 29.3% | 22.2% | 27.1% | 26.9% | 47.9% | 34.8% | 38.7% | 49.5% | 66.2% | 120% | 40.9% | -20.1% (active) | 53% | 69.3% | 8.65% (active) | 115% | 79.7% |
| NC(=N\N=C/c1ccc(O)cc1)/C(N)=N\N=C/c1ccc(O)cc1 | 90.9% | 101% | 77.5% | 79.3% | 35.9% | 79% | 31.4% | 52.5% | 52.6% | 124% | 63% | 23.7% | 65.3% | 64.8% | 105% | 58.4% | 29.2% | – | 85.4% | 39.5% |
